PubChem BioAssay AID588849 (Broad Institute, 2011)
Results with a measured potency or affinity are listed apart. Active and inactive are the calls of the source. No rule for the calls is given here.

Each molecule was assayed against CAAX prenyl protease 2 (Homo sapiens) (UniProt Q9Y256) (assay: human Rce1 protease inhibitors, dose response, biochemical, yeast membranes, quenched-peptide fluorescence, cherry-pick (AID 588849)). Conditions: yeast membrane fractions expressing human Rce1, quenched-peptide fluorescence, 4 h; series mostly up to 10 µM.
CAAX prenyl protease 2 (Homo sapiens), sequence (Q9Y256 whole entry, looked up): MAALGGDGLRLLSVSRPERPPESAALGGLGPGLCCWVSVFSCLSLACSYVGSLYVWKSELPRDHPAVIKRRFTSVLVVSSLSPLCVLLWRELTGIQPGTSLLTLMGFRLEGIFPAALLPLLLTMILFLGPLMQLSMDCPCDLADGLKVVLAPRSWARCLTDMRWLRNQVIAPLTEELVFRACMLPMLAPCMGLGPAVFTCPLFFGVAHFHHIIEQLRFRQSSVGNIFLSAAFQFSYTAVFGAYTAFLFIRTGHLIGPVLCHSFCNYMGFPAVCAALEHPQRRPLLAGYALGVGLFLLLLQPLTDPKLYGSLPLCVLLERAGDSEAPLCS

outcome, inactive:
COc1ccccc1CC(=O)Nc1ccc2c(C)cc(=O)oc2c1
CCC(=O)Nc1cccc(NC(=S)NC(=O)c2cccs2)c1
O=C(CN(C1CCCCC1)C1CCCCC1)N1CCc2ccccc2C1
COc1ccc(C)cc1NC(=O)CN1C(=O)COc2ccc(S(=O)(=O)N3CCOCC3)cc21
CCOc1ccc(OCC)c(NC(=O)c2nnn(CC(=O)Nc3cc(C)cc(C)c3)c2N)c1
O=C(CN1CCC(NC(=O)c2ccc(Br)cc2)CC1)NCc1cccs1
Cc1ccc(C(=O)c2c3ccc(C(F)(F)F)cc3nn2CCC(N)=O)cc1
Nc1nonc1-n1nnc(C(=O)N/N=C/c2cccc(Cl)c2)c1CSc1ccc(Cl)cc1
C/C(=N\NC(=O)c1ccc(Br)cc1)c1cccc(NC(=O)c2cccnc2)c1
CC(=O)c1c(C)[nH]c(C(=O)OCc2ccc(Br)cc2)c1C
CCN(CC)Cc1c(O)ccc2c(=O)c(-c3ccccc3OC)coc12
O=C(NCCc1c[nH]c2ccccc12)OCCSS(=O)(=O)O
COc1ccc(N2CCN(C(=O)c3cc(-c4cccs4)nc4ccccc34)CC2)cc1
COC(C/C=C/[C@H](O)[C@H](C)OCc1ccccc1)OC
CCCCNC(=O)c1cc2c(=O)n3cccc(C)c3nc2n(Cc2ccccc2)c1=N
CN1CCN(C(=O)c2ccc(-c3cccs3)s2)CC1
CCN(CC)CCN(C(=O)c1ccc2ccccc2c1)c1nc2cc3c(cc2s1)OCO3
O=C(C(Cc1ccccc1)N1C(=O)c2ccccc2C1=O)N1c2ccccc2CCc2ccccc21 (stereo not drawn)
COC(=O)c1sccc1NC(=O)CSc1nnnn1-c1ccccc1C
O=C(O)CCc1nc2cc(C(F)(F)F)ccc2n(Cc2ccccc2)c1=O
Cc1cc(C)n2cc(CSc3nncn3C)nc2n1
O=C(Nc1ccccc1)n1ccc(-c2ccc(-n3ccnc3)cc2)n1
Cc1ccc(C(=O)N/C(=C/c2ccco2)C(=O)Nc2cccc(C(=O)O)c2)cc1
CCOc1cc(CNC2CCCC2)ccc1OCc1ccccc1Cl
CCOc1ccc(NC(=O)CCSc2ccc(C)cc2)cc1
O=S(=O)(CC(CN1CCOCC1)N1CCOCC1)c1ccccc1 (stereo not drawn)
CCSCCOC(=O)C1=C(C)NC(=O)NC1c1ccccc1 (stereo not drawn)
O=C(Nc1ccccc1N1CCOCC1)C1CCN(S(=O)(=O)c2ccc(F)cc2)CC1
Cc1ccc(-c2nc(Nc3ccc(N4CCOCC4)cc3)c3ccccc3n2)cc1
c1ccc(Nc2cccc(Nc3ccccc3)n2)cc1
S=c1[nH]nc(-c2ccccc2)o1
COc1cccc(C2CC(c3cccs3)=NN2C(=O)CSc2nc3c(cnn3-c3ccc(F)cc3)c(=O)[nH]2)c1OC (stereo not drawn)
Cc1ccc(N=Cc2c(O)n(C)c(=O)n(C)c2=O)nc1
CC(C)CNC(=O)COc1cccc(C(=O)NCc2ccccc2)c1
CCN(CC)CCNC(=O)CSc1c2c(nc3cc(Cl)ccc13)CCCC2
Cc1ccc2c(C)c(C(=O)N(Cc3ccc(F)cc3)C3CCS(=O)(=O)C3)oc2c1 (stereo not drawn)
Nc1nnnn1/N=C/c1cccc(OCc2ccccc2Cl)c1
COC(C[C@H](O)C[C@H](O)[C@@H](C)OCc1ccccc1)OC
